Measured values from PubChem BioAssay AID1159580 (chemical genetic matrix, 2015).
Hit rate of the full screen: of about 5,500 compounds, about 2,000 (36%) were called active. About 18% were inconclusive and are not listed. Cut-off read from the data, not from the text of the source: active = normalized growth mostly below about 0.91 (no sharp cut-off); inconclusive = no clear call, values can overlap the other calls; inactive = mostly above about 0.92. This is one part of the list.

Experiment: chemical genetic growth profiling, strain panel (AID 1159580);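 note: tested at 20 µM; growth read once vehicle control cultures reached saturation at 30 °C; 1 = growth at the plate median or of vehicle wells; lower values mean less growth of the strain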
Conditions: S. cerevisiae deletion strains, growth OD

Measured: normalized growth

CC12CCC3C4CCC(=O)C=C4CCC3C1CCC2=O (configuration not stated)
active: locus YLR039C, strain RIC1, active compounds read low 0.786 | locus YLR262C, strain YPT6, active compounds read low 0.737
inactive: locus YAL013W, strain DEP1, active compounds read low 1.01 | locus YBR229C, strain ROT2, active compounds read low 1.01 | locus YDL101C, strain DUN1, active compounds read low 1 | locus YDR150W, strain NUM1, active compounds read low 0.995 | locus YEL061C, strain CIN8, active compounds read low 1.01 | locus YGR078C, strain PAC10, active compounds read low 1.01 | locus YGR229C, strain SMI1, active compounds read low 1.01 | locus YHR030C, strain SLT2, active compounds read low 0.898 | locus YHR087W, strain rtc3, active compounds read low 1.03 | locus YJR043C, strain POL32, active compounds read low 1.02 | locus YJR075W, strain HOC1, active compounds read low 1.02 | locus YLR058C, strain SHM2 (second series), active compounds read low 1.01 | locus YLR085C, strain ARP6, active compounds read low 1.02 | locus YML094W, strain GIM5, active compounds read low 0.994 | locus YMR219W, strain ESC1, active compounds read low 1.01 | locus YMR263W, strain SAP30, active compounds read low 0.999 | locus YMR307W, strain GAS1, active compounds read low 0.989 | locus YNL153C, strain GIM3, active compounds read low 0.991 | locus YNL298W, strain CLA4 (second series), active compounds read low 1.01 | locus YNL322C, strain KRE1, active compounds read low 1.02 | locus YNR030W, strain Alg12, active compounds read low 0.998 | locus YOL006C, strain TOP1, active compounds read low 0.971 | locus YPL055C, strain LGE1, active compounds read low 1.02 | locus YPL241C, strain CIN2, active compounds read low 1.01 | locus YPR135W, strain CTF4, active compounds read low 0.897
